The compounds below were run on HepG2 (assay: GSK_TCMDC: Percent inhibition of human HepG2 cell line. Test compounds present at 10uM.).
Assay type: functional
With `CC1CCN(Cc2ccc(NC(=O)c3cc4ccc5cccnc5c4[nH]3)cc2)CC1` the Inhibition was 10%. `Cc1cc(Nc2ccc(O)cc2)nc2cccc(O)c12` showed an Inhibition of 22%. In the case of `CCCNc1ccc2nccc(CCN3CCC(NCc4ccc5c(n4)NC(=O)CS5)CC3)c2n1`, the Inhibition is reported as 24%. In the case of `O=C(NC1CCCC1)c1ccc(N2CCC(NCc3cc4cc(Cl)ccc4[nH]3)CC2)cc1`, the Inhibition is reported as 21%. Compound `CC1CN(Cc2cccc(-c3ccc(-c4nc5ccccc5[nH]4)cc3)c2)CC(C)O1.O=C(O)C(F)(F)F` (centres undefined) has an Inhibition of 37%. For `Cc1ccc(NC(=O)Nc2ccc(Cl)c(C(F)(F)F)c2)cc1-c1ccc(C(=O)Nc2ccncc2)cc1`, the Inhibition was 77%. `Oc1c(C(Nc2nc3ccccc3s2)c2ccccc2)ccc2cccnc12` (centres undefined) showed an Inhibition of 45%. `N#Cc1cccc(NC(=O)Nc2ccc(-c3ccc(-c4nc5cc(C(F)(F)F)ccc5[nH]4)cc3)cc2)c1` was tested, and the Inhibition was 51%. Compound `O=C(/C=C/c1ccc(C(F)(F)F)cc1)N1CCc2cc3nccc(N4CCN5CCC[C@H]5C4)c3cc21` has an Inhibition of 0%. Compound `COc1ccc(-c2cc(NCc3ccc(-n4ccnc4)cc3)nc(Nc3ccccc3)n2)cc1` has an Inhibition of 8%. `O=C(CN1CCC2(CCC1=O)CC(=O)c1ccccc1O2)NCCN1CCOCC1` (centres undefined) showed an Inhibition of 6%. Work on `COc1ccc(NC(=O)[C@H](Cc2ccccc2)Nc2cc(C)nc(NCCN3CCCC3)n2)cc1.O=C(O)C(F)(F)F` yielded an Inhibition of 15%. For `COc1ccccc1NS(=O)(=O)c1cc(C(=O)Nc2ccc(N3CCOCC3)c(S(=O)(=O)Nc3ccccc3Cl)c2)ccc1Cl`, the Inhibition was 0%. With `Cc1ccc(NC(=O)C2CCC2)cc1-c1ccc(C(=O)NCC2CC2)cc1` the Inhibition was 13%.
